Results from PubChem BioAssay AID624330 (Southern Research Specialized Biocontainment Screening …, 2012).
Screen size: about 340,000 compounds; about 2,100 (0.62%) were called active.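 The calls were made as follows: active = first-screen hits whose inhibition reached a set limit at any dose in the follow-up dose series; inconclusive = inhibition above the set first-screen limit but never retested; inactive = the rest.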 These entries were drawn from the full list. Measured potencies and affinities stand elsewhere.

The compounds below were run against Rac GTPase-activating protein 1 (Homo sapiens) (UniProt Q9H0H5) (assay: blockers of MgcRacGAP-driven Rac1 GTP hydrolysis – biochemical, ADP Hunter fluorescence, primary and confirmatory, confirmation (AID 624330;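 also: fluorescence reports GDP produced by GAP-driven GTP hydrolysis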)). Conditions: MgcRacGAP-stimulated Rac1 GTP hydrolysis, at 30 µM, hits give high values, GST-tagged Rac1 F28L mutant substrate.
Chain of Rac GTPase-activating protein 1 (Homo sapiens) (Q9H0H5 whole entry, looked up): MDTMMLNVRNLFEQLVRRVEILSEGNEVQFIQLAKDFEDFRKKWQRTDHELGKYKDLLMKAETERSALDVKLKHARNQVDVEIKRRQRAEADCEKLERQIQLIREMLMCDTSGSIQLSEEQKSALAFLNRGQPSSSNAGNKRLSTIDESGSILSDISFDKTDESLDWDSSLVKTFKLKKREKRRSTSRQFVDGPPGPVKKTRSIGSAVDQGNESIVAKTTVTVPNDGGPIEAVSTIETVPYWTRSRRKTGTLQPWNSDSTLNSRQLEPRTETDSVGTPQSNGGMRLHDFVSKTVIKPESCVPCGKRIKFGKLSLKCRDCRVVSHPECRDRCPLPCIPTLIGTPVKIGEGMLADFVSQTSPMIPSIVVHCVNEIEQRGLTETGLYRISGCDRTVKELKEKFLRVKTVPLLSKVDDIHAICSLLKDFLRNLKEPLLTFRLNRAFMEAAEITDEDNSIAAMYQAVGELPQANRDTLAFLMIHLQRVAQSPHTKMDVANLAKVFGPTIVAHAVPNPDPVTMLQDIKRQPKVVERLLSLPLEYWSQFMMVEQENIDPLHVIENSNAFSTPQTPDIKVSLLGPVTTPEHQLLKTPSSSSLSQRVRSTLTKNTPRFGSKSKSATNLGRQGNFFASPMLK

inhibition, inactive:
COc1ccc(NC(=O)N2CCN(S(=O)(=O)c3ccc(F)cc3)CC2)c(OC)c1 7.35%, CCCCCCCNC(=O)C1(CC2CC(c3ccc(Cl)cc3)=NO2)CCN(C(=O)CCCCCBr)CC1 (stereo unspecified) 3.79%, COc1ccc2cc(CN(CC3COCCO3)S(=O)(=O)c3ccccc3)c(=O)[nH]c2c1 (stereo unspecified) -14.3%, Cc1onc(-c2ccccc2)c1C(=O)N/N=C/c1ccco1 4.91%, N#Cc1ccc(NC(=O)Cn2c3[n+](c4ccc(C(F)(F)F)cc42)CCCCC3)cc1 -1.69%, CNc1nc(-c2ccc3c(c2)CCN3C(=O)c2ccccc2C)cs1 10.3%, COc1ccc(-c2cc(C(=O)Nc3cccnc3Cl)no2)cc1 9.21%, C=CCn1ccc2c([N+](=O)[O-])cccc2c1=O 8.97%, COCCNC(=O)c1ccccc1NC(=O)c1ccccc1N(C)S(=O)(=O)c1ccc(C)cc1 3.63%, CC1CCCN(C(=O)c2cc(S(=O)(=O)N3CCCCC3)c[nH]2)C1 (stereo unspecified) -0.16%, CCCc1nc(NCc2ccccc2)c(C#N)c2c1CCCC2 8.86%, Cc1c(NC(=O)c2ccc(S(=O)(=O)N3CC(C)OC(C)C3)cc2)c(=O)n(-c2ccccc2)n1C (stereo unspecified) 4.26%, COc1ccc(C(=O)CCC(=O)Nc2cccc(Cl)c2)cc1 4.1%, COc1ccc(NC(=O)CCC(=O)c2ccc(C(C)C)cc2)cc1 12.2%, CCOc1ccccc1N1CCN(CC(=O)Nc2ccnn2C2CCCC2)CC1 5.05%, CN(C(=O)CSc1nc2scc(-c3ccccc3)c2c(=O)[nH]1)c1ccccc1 6.96%, O=C1c2ccccc2CN2C(=O)c3ccccc3CN12 3.55%, CC(C)CCN1CCN(C/C=C/c2ccco2)CC1CCO (stereo unspecified) 14.2%, COc1ccccc1/C=C/CN1CCN(Cc2ccc(C)o2)C(CCO)C1 (stereo unspecified) 11%, Cc1ccc(CN2CCN(C/C=C/c3ccc(F)cc3)CC2CCO)o1 (stereo unspecified) 7.9%, COc1ccc(/C=C/CN2CCN(CC(C)C)C(CCO)C2)cc1 (stereo unspecified) 5.86%, CC(C)(C)c1ccc(OC(=O)c2ccc3snnc3c2)cc1 4.25%, CC(=O)N/C(=C\c1ccccc1)C(=O)OCC(=O)NC(=O)c1ccccc1 5.8%, CC(OC(=O)C1CC(=O)N(Cc2ccco2)C1)C(=O)Nc1cccc(C#N)c1 (stereo unspecified) 6.14%, O=C(CN(C(=O)c1csnn1)c1ccc(F)cc1)NCCc1ccccc1 7.07%, COc1ccc(C(O)Cc2nccn2C)cc1 (stereo unspecified) 2.89%, Cc1cccc(-n2cnc(C(=O)O)c2)n1 4.99%, CC(=O)Nc1ccc(NC(=O)c2ccnn2C)cc1 3.95%, Cn1nccc1C(=O)Nc1ccc(Cl)cc1 -1.74%, C=CCN(C(=O)c1csnn1)C(C(=O)NC1CCCC1)c1ccc(F)cc1 (stereo unspecified) 5.68%, COC(=O)C[C@@H]1C[C@H]2c3cc(N(C)C)ccc3O[C@H]2[C@H](CO)O1 18.6%, COc1ccccc1CNC(=O)C[C@@H]1C[C@H]2c3cc(NC(=O)c4ccc5c(c4)OCO5)ccc3O[C@H]2[C@@H](CO)O1 13.4%, O=C1CN(S(=O)(=O)c2cccc(Cl)c2Cl)c2ccccc2N1 4.66%, COc1cc([N+](=O)[O-])ccc1NC(=O)CCN1C(=O)C2C3CCC(C3)C2C1=O (stereo unspecified) 6.61%, O=C(NCc1ccco1)c1ccc(Oc2ccccc2)cc1 1.55%, O=C(CNC(=O)c1ccco1)Nc1ccc(N2CCCCCC2)cc1 30.4%, O=C(CNCc1cccs1)Nc1ccc(S(=O)(=O)N2CCCCC2)cc1 14.5%, S=C(NCc1ccco1)Nc1ccc(Oc2ccccc2)cc1 1.09%, COc1ccc(C)cc1NC(=O)CNCc1cccs1 0.81%, COc1ccc(NC(=O)Cc2cccs2)c(OC)c1 8.99%, O=C(Cc1ccccc1)Nc1ccc(N2CCCCC2)cc1 1.26%, CC(=O)c1ccc(NC(=O)CNCc2cccs2)cc1 28.6%, CCCOC(=O)C(C)n1cnc2scc(-c3ccc(C)cc3)c2c1=O (stereo unspecified) 8.26%, N#CC(=C(O)CN1CCN(c2ccccc2F)CC1)c1nc(-c2ccccc2)cs1 6.97%, CCOC(=O)CSc1nc2ccc(N3CCOCC3)cc2c(=O)n1Cc1ccccc1 1.81%, O=C1NCC(NC(=O)C(F)(F)F)c2cc3c(cc21)OCO3 (stereo unspecified) -0.85%, CCN1C(=O)[C@H]2[C@H]3CN=C(SCc4ccccc4)N3[C@@](C)(C(=O)OC)[C@H]2C1=O 13.1%, Cc1ccc(C(=O)c2c(NC(=O)CSc3nnc(N)s3)sc3c2CCCC3)cc1 -2.45%, CCOC(=O)N1CCN(CC(=O)Nc2ccc(Oc3ccccc3)cc2)CC1 5.48%, CCN(CC)C(=O)C(=O)Nc1ccc(Oc2ccccc2)cc1 2.61%, Cc1ccc(-c2nc3cnccn3c2Nc2ccc3c(c2)OCCO3)o1 12.5%, O=C(O)c1cccc(-n2cccc2/C=C\[N+](=O)[O-])c1 26.7%, CCOc1ccc(-n2cccc2C=O)cc1 4.88%, COc1ccc(-n2cccc2C=O)cc1 4.9%, CN(C)c1ccc(-n2cccc2/C=N/n2cnnc2)cc1 9.83%, CC(=O)NC(Cc1ccccc1C)C(=O)NC1CCN(c2nnnn2-c2ccccc2)CC1 (stereo unspecified) 3.78%, C#CCO[C@@H]1C[C@H](n2ccc(NC(=O)c3ccccc3)nc2=O)O[C@@H]1CO 7.23%, CSc1ncccc1C(=O)N1CCCC(N2CCN(c3ccccc3C)CC2)C1 (stereo unspecified) 10.5%, O=C(NC(c1ccccc1)c1ccccc1)C1CCCN(S(=O)(=O)c2cnc[nH]2)C1 (stereo unspecified) 1.47%, C=CCc1ccc(OCCOCCN(C)C)c(OC)c1 11.5%, C=CCc1ccc(OCCOCCNCCOC)c(OC)c1 8.29%
